# Screens from PubChem.
# Compounds with a hit are over-represented: about 1.5% of the library has one in this group of screens.
# RECQ1 helicase = inhibitors of human RECQ1 DNA helicase; P46063; RECQ1 DNA unwinding, red fluorescence kinetic read; Potency, µM (highest dose often 57.3 µM), for the others: at the top dose activity, negative = inhibition, hits mostly inhibitors; actives 0.54% (n = 240,000); AID 2549;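 also: potency is read from the fitted curve at half-maximal effect; plate controls were vehicle for no effect and no enzyme for full effect; nearly all actives have a fitted effect of over 30% in size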
#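 RECQ1T1 50 nM; forked duplex (20 bp + 30-nt ss tails) 200 nM, ATP 2 mM final; pH 8.0, 2 mM MgCl2, 2.5 ug/ml poly(dI-dC); 15 min compound preincubation; discontinuous kinetic read over 2 h at RT.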
# FEN1 inhibitor = blocks human flap endonuclease 1; AID 588795; Recombinant FEN1 flap cleavage, fluorescence, 15 min; actives 0.35% (n = 390,000); Potency, µM (top dose mostly 114 µM), inactives show top-dose activity change, negative = inhibition, hits mostly inhibitors; P39748; also: potency is read from the fitted curve at half-maximal effect; % is scaled to controls: 0 for no effect and ±100 for the full control effect; nearly all actives have a fitted effect of over 65% in size
# Target sequence (P39748 whole entry, looked up): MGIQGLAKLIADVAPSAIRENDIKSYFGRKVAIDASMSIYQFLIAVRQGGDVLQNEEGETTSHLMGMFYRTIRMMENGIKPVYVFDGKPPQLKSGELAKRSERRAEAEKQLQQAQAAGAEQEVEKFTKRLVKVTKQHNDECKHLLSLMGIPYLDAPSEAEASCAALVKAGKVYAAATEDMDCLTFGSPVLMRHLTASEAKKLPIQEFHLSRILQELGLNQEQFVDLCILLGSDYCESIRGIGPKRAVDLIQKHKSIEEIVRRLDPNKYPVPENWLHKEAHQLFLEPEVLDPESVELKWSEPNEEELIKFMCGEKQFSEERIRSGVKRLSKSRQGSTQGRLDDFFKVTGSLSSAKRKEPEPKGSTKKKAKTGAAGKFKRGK
#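 Recombinant FEN1 (10 nM) was preincubated with pin-transferred compounds for 15 min at room temperature, then flap DNA substrate (50 nM final) was added. Plates were read at 0 and 15 min, and normalized concentration–response data were fitted to a four-parameter Hill equation.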
# APEX1 inh = blocks human APE1 abasic DNA cleavage; P27695; recombinant APE1, TAMRA/BHQ-2 abasic DNA cleavage fluorescence; Potency, µM (top dose mostly 65.8 µM), for inactives: at the top dose activity change, negative = inhibition, usual class: inhibitors; actives 0.35% (n = 350,000);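 also: potency is read from the fitted curve at half-maximal effect; plate controls were vehicle for no effect and reference inhibitor for full effect; nearly all actives have a fitted effect of over 55% in size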
#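 Measures dequenching upon AP-site incision of a 5'-TAMRA/3'-BHQ-2 THF-containing duplex, 50 nM; human APE1 0.75 nM after 15 min room-temperature exposure to compound; kinetic three-point read at one-minute spacing.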
# GCN5L2 inh-1 = blocks human GCN5L2 histone acetyltransferase; Q92830; GCN5L2 HAT assay, ThioGlo1 CoA-SH fluorescence; Potency, µM (top dose mostly 58.9 µM), without a hit: top-dose activity change, negative = inhibition, most hits filed as inhibitors; actives 0.21% (n = 390,000); AID 504327; also: potency is read from the fitted curve at half-maximal effect; % is scaled to controls: 0 for no effect and ±100 for the full control effect
#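 qHTS, 1536-well. 20nM enzyme, pH 7.5 HEPES/EDTA/Tween-20 buffer; 15 min compound preinc., RT. Start: 75uM H3(1-25), 70uM AcCoA, 50uM ThioGlo1. Read Ex340/Em540 at t=0 (autofluorescence flag) and t=20 min.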
# PI5P4K alpha inh = inhibitors of human PI5P4K alpha | P48426 | PI5P4Kalpha enzyme, ADP-Glo luminescence, 60 min; hits give low values | max response, % | actives 1.2% (n = 330,000); active = max response of -50% or lower; inconclusive = between -30% and -50%; inactive = -30% or higher; also: value at the top dose of about 77 µM; % is scaled to controls: 0 for no effect and ±100 for the full control effect
#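 Reactions run in 0.038 M HEPES pH 7.4, 0.28 mM EGTA, 0.1% CHAPS and 5% DMSO, with PI5P4Kalpha, substrate, compound and 5 microM ATP final, one hour at room temperature. Readout is ADP-Glo luminescence.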
# BLM helicase inh = inhibitors of human Bloom syndrome helicase BLM | AID 2528 | P54132 | Potency, µM (doses to about 56.1 µM), for the others: top-dose activity change, negative = inhibition, most hits filed as inhibitors | recombinant BLM DNA unwinding, fluorescence dequenching | actives 0.2% (n = 350,000);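 also: potency is read from the fitted curve at half-maximal effect; plate controls were vehicle for no effect and no enzyme for full effect; nearly all actives have a fitted effect of over 35% in size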
# GCN5L2 inh-2 = human KAT2A HAT inhibition, hit confirmation. shares compounds with GCN5L2 inh-1. GCN5L2 HAT, ThioGlo1 CoA fluorescence, 20 min. Potency, µM, hits mostly inhibitors. actives 70% (n = 140). AID 588347
# * marks the source's active call; other numbers are inactive results; i = inactive; ? = inconclusive; / = not tested or not shown; [ ] = remark or other dose. Unless noted, calls follow the shape of the dose curve; as a rule, active = well fitted curve in the direction sought with a large enough effect; inconclusive = small, poorly fitted or top-dose-only effect, or another doubt; inactive = no such curve, though single readings can be large; an effect the other way counts as inactive or inconclusive.
SMILES,RECQ1 helicase,FEN1 inhibitor,APEX1 inh,GCN5L2 inh-1,PI5P4K alpha inh,BLM helicase inh,GCN5L2 inh-2
CC(C)(C)c1cc(-c2csc(Nc3ccccc3)[n+]2Cc2ccc(C(=O)O)cc2)cc(C(C)(C)C)c1O,-16.8%,?,3.1%,22.4µM*,-10.2,-12.0%,18.2*
Cc1cccc(N2CCN(C(=O)CCCCn3c(=O)[nH]c4ccsc4c3=O)CC2)c1C,/,-18.3%,/,-9.9%,/,-4.7%,/
O=C1CCC(C(=O)Nc2cccc(S(=O)(=O)Nc3ccccc3F)c2)=NN1,/,?,26.6%,?,-12.0,/,11.5*
CN(C)c1ccc(/C=C/c2ccnc3c(Cl)cccc23)cc1,/,-21.3%,/,/,/,/,/
O=C(O)c1cc(-c2ccc(-c3ccc(F)cc3)o2)nc2ccccc12,/,5.5%,9.0%,?,?,-6.6%,20.4*
CCN(CC)c1ccc(-c2nnc(SCC(=O)NCc3ccco3)n2CC)cc1,/,-17.1%,/,/,/,/,/
Cc1ccc(S(=O)(=O)N2[C@@H](c3ccccc3F)C(C(=O)O)=CC[C@H]2c2ccc(Cl)c(Cl)c2)cc1,/,14.3%,26.0%,28.2µM*,-1.9,/,?
Nc1ncnc2c1nc(Sc1ccc(Cl)cc1)n2[C@H]1O[C@@H]2COP(=O)(O)O[C@H]2[C@@H]1O,-0.5%,/,-6.7%,/,/,/,/
CNc1ccc(C=O)cc1Br,/,2.2%,/,/,/,/,/
CCOc1cc(/C=C2\C(=O)N(c3nc(-c4ccc(Br)cc4)cs3)N=C2c2ccccc2)ccc1O,-22.7%,50.1µM*,3.4%,?,-83.1*,?,5.13*
COc1cc(Nc2ncc3c(n2)CCN(Cc2cc(F)cc(F)c2)C3)cc(OC)c1,/,-16.3%,/,-1.0%,/,-2.5%,/
COc1ccc(OC)c(/C=C/C(=O)Nc2cccc(S(=O)(=O)NC3=NCCCCC3)c2)c1,/,1.7%,-2.9%,31.6µM*,-5.2,/,32.4*
COc1cc(OC)c(/C=C/c2ccc3ccccc3[n+]2[O-])c(OC)c1,/,-7.5%,/,/,/,/,/
COCCn1c(=O)c(-c2ccc(Cl)cc2)nc2cnc(N3CCNCC3)nc21,i,/,-5.5%,?,/,-7.8%,/
Cc1cccc(C)c1-n1cccc1/C=C1\SC(=S)N(c2cccc(C(=O)O)c2)C1=O,-1.6%,?,-12.9%,31.6µM*,?,-2.3%,20.4*
N#Cc1c(-c2ccccc2)nc(SCc2cccc(Cl)c2)[nH]c1=O,/,-16.5%,-7.5%,?,-22.3,-7.0%,18.2*
CCc1ccc(S(=O)(=O)/N=C2/C=C(Sc3ncn[nH]3)C(=O)c3ccccc32)cc1,?,79.4µM*,?,31.6µM*,-94.3*,22.4µM*,4.57*
Cc1ccc(C2=NOC(=O)/C2=C\C=C\c2ccccc2)cc1,3.0%,-11.6%,-7.5%,25.1µM*,?,-21.4%,?
O=C(O)C1=CC[C@@H](c2ccc(Cl)cc2)N(S(=O)(=O)c2ccc(Cl)cc2)[C@H]1c1ccc(Br)cc1,/,-1.6%,-11.4%,25.1µM*,-28.3,/,18.2*
O=C(CSc1nc(-c2ccc(F)cc2)nc2c1Cc1ccccc1O2)Nc1ccc(F)cc1,/,/,14.5%,/,/,/,/
O=C(O)c1cccc(N2C(=O)c3cccc4cccc(c34)C2=O)c1,/,-4.2%,25.1%,-13.1%,-0.7,0.3%,/
CC(C)C[C@H](N)C(=O)N[C@H](C(=O)N[C@H](C(=O)N[C@@H](Cc1ccc(O)cc1)C(=O)N1CCC[C@H]1C(=O)N[C@@H](Cc1c[nH]c2ccccc12)C(=O)N[C@H](C(=O)N[C@@H](CCC(N)=O)C(=O)N[C@@H](CCCN=C(N)N)C(=O)O)[C@@H](C)O)C(C)C)C(C)C,1.6%,/,5.7%,-9.4%,/,/,/
CCOc1cccc(C2C=C(c3ccc4c(c3)OCO4)NC(c3ccccc3Cl)N2)c1O (stereo not drawn),/,-20.3%,/,/,/,/,/
